Source: PubChem BioAssay (National Center for Advancing Translational Sciences (NCATS))
Only some compounds are listed: those with a hit (about 2.3% of all), similar ones and a draw of the others.
Tau fluor counter – Counterscreen qHTS for Inhibitors of Tau Fibril Formation, Fluorescence Polarization. tau K18 P301L Alexa594 fluorescence, heparin fibrillization. Potency, µM (series often up to 57.7 µM), inactives show at the highest dose activity change, negative = decrease. AID 1463, 2008. hit rate 0.93% among 280,000; note: potency is the fitted concentration of half-maximal effect; nearly all actives have a fitted effect of over 55% in size
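Human K18 P301L tau (15 uM unlabeled plus 0.24 uM Alexa 594-labeled, final) in 100 mM sodium acetate pH 7 was mixed with compound and 20 uM heparin and incubated 6 hr at 37 C.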
Tau FP inhib – qHTS for Inhibitors of Tau Fibril Formation, Fluorescence Polarization; Microtubule-associated protein tau (Homo sapiens), P10636; K18 P301L tau heparin fibrillization, Alexa594 FP, 6 h; Potency, µM (series often up to 57.7 µM), without a hit: at the highest dose activity, negative = inhibition, hits mostly inhibitors; hit rate 0.39% among 280,000; note: potency is the fitted concentration of half-maximal effect; nearly all actives have a fitted effect of over 55% in size
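Recombinant K18 P301L […], labeled with Alexa 594 at 0.24 uM over 15 uM unlabeled; heparin inducer 20 uM final; 37 C, 6 hr; FP endpoint.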
Coupling enz – qHTS Assay for Inhibitors of Fructose-1,6-bisphosphate Aldolase from Giardia Lamblia: Coupling assay counterscreen; coupling enzyme system counterscreen, AmpLite Red fluorescence; activity change, negative = inhibition, % at 58.2 µM, hits read low; hit rate 0.67% among 290,000; in the data active = activity change below about -30%
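Activity here indicates interference with the coupling reaction, not aldolase inhibition. Compounds at 57.5 uM final met coupling enzymes for 10 min at RT; substrate and AmpLite Red detection followed, with a 525/598 nm fluorescence read after 20 min.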
USP1-UAF1 inh – Inhibitors of USP1/UAF1: Primary Screen; hit rate 0.23% among 390,000; Ubiquitin carboxyl-terminal hydrolase 1 (Homo sapiens), O94782; AID 743255, 2014; Potency, µM (series often up to 57.1 µM), inactives show at the highest dose activity change, negative = inhibition, actives largely listed as inhibitors; recombinant USP1/UAF1, Ub-Rhodamine cleavage fluorescence; note: potency is the fitted concentration of half-maximal effect; nearly all actives have a fitted effect of over 60% in size
Target sequence (O94782 whole entry, looked up): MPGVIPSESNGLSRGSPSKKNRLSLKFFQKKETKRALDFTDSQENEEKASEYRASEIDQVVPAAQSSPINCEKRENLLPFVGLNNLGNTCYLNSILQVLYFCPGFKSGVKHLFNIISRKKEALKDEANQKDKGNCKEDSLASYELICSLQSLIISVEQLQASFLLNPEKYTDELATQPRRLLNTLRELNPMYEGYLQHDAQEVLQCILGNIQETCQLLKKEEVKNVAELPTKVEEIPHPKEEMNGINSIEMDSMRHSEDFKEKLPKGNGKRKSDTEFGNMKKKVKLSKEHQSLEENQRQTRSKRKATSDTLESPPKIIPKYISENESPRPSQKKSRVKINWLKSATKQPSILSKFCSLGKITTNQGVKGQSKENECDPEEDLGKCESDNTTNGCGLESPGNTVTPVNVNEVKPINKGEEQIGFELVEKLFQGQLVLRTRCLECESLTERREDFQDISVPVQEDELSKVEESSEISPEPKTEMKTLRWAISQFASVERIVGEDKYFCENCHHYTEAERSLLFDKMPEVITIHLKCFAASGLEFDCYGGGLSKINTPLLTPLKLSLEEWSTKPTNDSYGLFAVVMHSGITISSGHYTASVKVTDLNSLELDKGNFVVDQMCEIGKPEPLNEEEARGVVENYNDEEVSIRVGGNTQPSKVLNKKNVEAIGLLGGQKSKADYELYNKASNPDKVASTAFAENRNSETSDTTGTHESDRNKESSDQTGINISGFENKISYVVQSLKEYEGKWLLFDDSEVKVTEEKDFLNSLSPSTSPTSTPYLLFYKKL
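1 nM enzyme complex + cpd, 15 min RT; start with Ub-Rho 150nM final; kinetic fluorescence ex 480/em 540, 6 reads q60 s. Buffer 50mM HEPES pH 7.8, 0.5mM EDTA, 0.1 mg/ml BSA, 1mM TCEP, 0.01% Tween-20.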
Tau fibril ThT – qHTS for Inhibitors of Tau Fibril Formation, Thioflavin T Binding; Microtubule-associated protein tau (Homo sapiens), P10636; recombinant tau K18 P301L (four-repeat tau fragment), heparin-induced fibrillization, ThT fluorescence; Potency, µM (top dose mostly 57.4 µM), for the others: top-dose activity, negative = inhibition, most hits filed as inhibitors; hit rate 2.1% among 270,000; note: potency is the fitted concentration of half-maximal effect; nearly all actives have a fitted effect of over 55% in size
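Tau K18 P301L fragment (15 uM unlabeled plus 0.24 uM Alexa 594-labeled) in 100 mM sodium acetate pH 7 with compound, fibrillization induced by 20 uM heparin for 6 hr at 37 C. Thioflavin T (30 uM) added, fluorescence read after 1 hr (ex 450, em 510 nm).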
* hit, by the source's call; [ ] = dose if it differs, or a comment. Unless noted, calls come from the whole dose curve; as a rule, active = well fitted curve in the direction sought with a large enough effect; inconclusive = small, poorly fitted or top-dose-only effect, or another doubt; inactive = no such curve, though single readings can be large; an effect the other way counts as inactive or inconclusive. % is set by controls: 0 for no effect and ±100 for the full control effect.

CC(=O)N1CCN(c2ccc(NC(=S)NC(=O)COc3ccc(C(C)(C)C)cc3)cc2)CC1 was read as Tau fluor counter -24%, Tau FP inhib 5%, Coupling enz 1, USP1-UAF1 inh -13% and Tau fibril ThT 4µM*.
Screening Cc1ccc(-n2[nH]c(C)c(C=Nc3ccc(S(=O)(=O)Nc4nccs4)cc3)c2=O)cc1 returned Tau fluor counter -20%, Tau FP inhib 5%, Coupling enz -1 and Tau fibril ThT inconclusive.
Screening Cc1ccc(C(=O)N/C(=C\c2ccc(-c3ccc([N+](=O)[O-])cc3)o2)C(=O)NC2CCS(=O)(=O)C2)cc1 (configuration not stated) returned Tau fluor counter inconclusive, Tau FP inhib 9%, Coupling enz 2, USP1-UAF1 inh -25% and Tau fibril ThT 6.3µM*.
Screening O=C(CN(C(=O)c1csnn1)c1ccccc1C(F)(F)F)NCc1ccccc1 returned Coupling enz 1 and USP1-UAF1 inh 5%.
`CCOc1ccc(Nc2cc(C)c3ccccc3n2)cc1` gave Coupling enz 1 and USP1-UAF1 inh inconclusive.
Screening CCSc1nnc(-c2sc3nnc(-c4ccccc4)c(-c4ccccc4)c3c2N)o1 returned Tau fluor counter -6%, Tau FP inhib 7%, Coupling enz -2, USP1-UAF1 inh 18µM* and Tau fibril ThT -14%.
`Cc1nc2ccc(Cl)cc2nc(C)/c1=N\O` gave Tau fluor counter -19%, Tau FP inhib -2%, Coupling enz -33*, USP1-UAF1 inh inconclusive and Tau fibril ThT inconclusive.
NC(=O)c1c(NC(=O)c2cc(-c3ccc(F)cc3)on2)sc2c1CCCC2 was read as Tau fluor counter -22%, Tau FP inhib inconclusive, USP1-UAF1 inh -10% and Tau fibril ThT 32µM*.
COc1ccc(OCC(=O)NNc2c3ccccc3nc3ccccc23)cc1 was read as Tau fluor counter 16µM*[quencher], Tau FP inhib inconclusive, Coupling enz 1, USP1-UAF1 inh -18% and Tau fibril ThT 6.3µM*.
`Cc1cc(N)ccc1N1CCCC1` gave Tau fluor counter inconclusive, Tau FP inhib 13µM*, Coupling enz -23, USP1-UAF1 inh inconclusive and Tau fibril ThT 7.1µM*.
`Brc1ccc(-c2ccc(/C=N/Nc3nc(N4CCOCC4)nc(N4CCOCC4)n3)o2)cc1` gave Tau fluor counter -12%, Tau FP inhib inconclusive, Coupling enz 0, USP1-UAF1 inh -13% and Tau fibril ThT -12%.
`CN(C)c1ccc(C(=O)Nc2sc(Nc3ccccc3)nc2C(N)=O)cc1` gave Tau fluor counter 11µM*[quencher], Tau FP inhib -1%, USP1-UAF1 inh -25% and Tau fibril ThT 1.1µM*.
`Cc1cccc(NC(=O)c2ccc(N(Cc3ccccc3)S(C)(=O)=O)cc2)c1` gave Tau fluor counter inconclusive, Tau FP inhib -13%, USP1-UAF1 inh -17% and Tau fibril ThT 4%.
Screening CCOc1ccc2[nH]c3c(NCCO)ncnc3c2c1 returned Coupling enz -5 and USP1-UAF1 inh -28%.
`CCN(CC)CCOC(=O)c1ccc(NC(=O)c2cn(-c3ccccc3)nc2-c2cccs2)cc1` gave Tau fluor counter 8.9µM*[quencher], Tau FP inhib 11µM*, Coupling enz 0, USP1-UAF1 inh -22% and Tau fibril ThT -2%.
For Nc1cccc(-n2nnnc2CN2CCOCC2)c1 the results were Tau fluor counter 5%, Tau FP inhib 11%, Coupling enz -31*, USP1-UAF1 inh -15% and Tau fibril ThT 10%.
For COC/C=C/C1=CC2=CC(=O)C(C)(OC(=O)c3cnc4ccccc4n3)C(=O)C2=CN1c1ccc(OC)cc1 (configuration not stated) the results were Tau fluor counter -8%[11.6 µM], Tau FP inhib 2%[11.6 µM], Coupling enz -2, USP1-UAF1 inh inconclusive and Tau fibril ThT -18%[11.5 µM].
Screening COCCNC(=O)c1cc(-c2cccs2)on1 returned Tau fluor counter -4%, Tau FP inhib 0%, Coupling enz 0, USP1-UAF1 inh -14% and Tau fibril ThT -15%.
Screening CN(CCO)c1nc(N)c2c(N)nc3c(c2c1C#N)CC(=O)N3C1CCCC1 returned Tau fluor counter inconclusive, Tau FP inhib inconclusive, Coupling enz -38* and Tau fibril ThT 28µM*.
Screening C=CCCC(=O)Nc1nc(C)c(-c2csc(Nc3ccc(Cl)cc3Cl)n2)s1 returned Tau fluor counter 14µM*[quencher], Tau FP inhib -6%, Coupling enz 6, USP1-UAF1 inh -27% and Tau fibril ThT 7.9µM*.
Screening CC1=CC(c2ccccc2)n2nc(NS(=O)(=O)c3ccc(C)cc3)nc2N1 (configuration not stated) returned Tau fluor counter inconclusive, Tau FP inhib inconclusive, Coupling enz 1, USP1-UAF1 inh -11% and Tau fibril ThT 11µM*.
`COc1cccc(NC(=O)C2CCN(S(=O)(=O)c3ccc4[nH]c5c(c4c3)CCCCC5)CC2)c1` gave Tau fluor counter 6.3µM*[quencher], Tau FP inhib -14%, USP1-UAF1 inh -22% and Tau fibril ThT 3%.
For COc1ccc(NC(=S)N(CCc2c(C)[nH]c3ccc(C)cc23)Cc2cccs2)cc1 the results were Tau fluor counter 3%, Tau FP inhib 3%, Coupling enz 0, USP1-UAF1 inh -21% and Tau fibril ThT 15%.
Cc1ccc2nc(/C(C#N)=C/c3ccc(-c4ccc(F)cc4F)o3)[nH]c2c1 was read as Tau fluor counter -18%, Tau FP inhib -6%, USP1-UAF1 inh 19% and Tau fibril ThT -9%.
Screening CN(C=O)c1cc([N+](=O)[O-])ccc1OCc1ccccc1 returned USP1-UAF1 inh -14%.
For COc1ccc(Sc2ccc(/C=C3\C(=O)NN(c4ccccc4)C3=O)o2)cc1 the results were Tau fluor counter inconclusive, Tau FP inhib inconclusive, Coupling enz 4, USP1-UAF1 inh inconclusive and Tau fibril ThT 10µM*.
